Experiment in all cases: NCI-60 one-dose screen, 48 h (100 = growth as untreated, 0 = no growth, -100 = all killed)
What all share (conditions): 10 µM unless noted

The subject of experiment [1] is NCI-H23 lung.
The test system of experiment [2] is NCI-H226 lung.
Experiment [3] deals with NCI-H322M lung.
Experiment [4] relates to HOP-62 NSCLC.
Experiment [5] deals with NCI-H460 lung.
Experiment [6] deals with HOP-92 NSCLC.
Experiment [7] deals with NCI-H522 lung.
For experiment [8], the system named is A549/ATCC NSCLC.
Experiment [9] concerns 786-0 renal.
Experiment [10] has as its system COLO 205 colon.
Experiment [11] deals with DU-145 prostate.
Experiment [12] has as its system K-562 leukemia.
Experiment [13] concerns MALME-3M melanoma.
The test system of experiment [14] is MDA-MB-231 breast.
Experiment [15] has as its system RXF 393 renal.
Experiment [16] concerns SF-268 CNS.
Experiment [17] relates to SF-295 CNS.
For experiment [18], the system named is SF-539 CNS.
Experiment [19] concerns UACC-257 melanoma.
Experiment [20] relates to M14 melanoma.

About 83,000 compounds went through this panel and 20% of them were active in at least one assay; those are over-represented in the sample as a whole.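 Negative percent growth values reflect cell death: -40 means 40% of the cells present at the start died, and -100 means all died.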 Unmarked numbers belong to inactive results. Activity calls are given as the source filed them. Rule for the calls: active = growth percent below 10; inactive = the rest.

`CN(C)c1ccc(C2C(C#N)=C(/N=C/c3ccccc3)Oc3c2ccc2ccccc32)cc1` (stereo not given): the growth in experiment [1] is 80.9%; in experiment [2], 55.5%; in [3], 98.5%; in experiment [4], 51.2%; in experiment [5] it was 51.3%; in experiment [6], 59.8%. Also, the growth in [7] was 36.4%; in [8], 71.4%; in [9] it was 89%; in experiment [10], 116%; in experiment [11], 87.8%; in experiment [12], 17.1%. Also, the growth in experiment [13] was 77.8%; in experiment [14], 58.1%; in [15], 75.9%; in [16], 66.5%; in experiment [17] it was 49.5%; in experiment [18] it was 68.6%. Further, the results for the growth in experiment [19] and in experiment [20] were 82.7% and 59.4%, respectively.
For `N#C/C(=C\c1ccc(Cl)cc1)n1nnc2cc(F)c(F)cc21`, the growth was 30% in experiment [1]; 83.8% in experiment [2]; 33.9% in experiment [3]; 59.1% in experiment [4]; -22.2% (active) in [5]; 5.41% (active) in experiment [6]. Further, the growth in experiment [7] was 3.72% (active); in [8], 32.8%; in experiment [9], 14.7%; in [10], 8.61% (active); in [11], 14%; in experiment [12], 11.5%. The growth was 14.8% in [13]; 11.9% in experiment [14]; -18.6% (active) in [15]; 35.7% in experiment [16]; 86% in experiment [17]; 3.56% (active) in [18]. Further, the growth in experiment [19] is 27.7%; in experiment [20] it was 11.1%.
`Nc1n[nH]c2cccc(C#Cc3cccc(C(=O)Nc4cc(CN5CCOCC5)cc(C(F)(F)F)c4)c3)c12`: the growth in experiment [1] was 38.4%; in experiment [2], 26.7%; in experiment [3], 62.1%; in [4] it was 38.7%; in experiment [5], 26.6%; in experiment [6], -7.48% (active). Besides, the growth in experiment [7] is 39.3%; in [8] it was 42.4%; in experiment [9], 63.8%; in experiment [10], 14.6%; in [11], 58.9%; in experiment [12], 4.98% (active). Moreover, the growth in experiment [13] was 0.564% (active); in experiment [14] it was 19.6%; in experiment [15], 24%; in [16], 41.9%; in experiment [17], 54.6%; in experiment [18], 8.6% (active). Moreover, the growth in [19] was 33%; in experiment [20], 6.89% (active).
For `COc1ccccc1/C=C1\Oc2cc(OCCN3CCCC3)ccc2C1=O`, the growth was 82.8% in [1]; 85.3% in experiment [2]; 99.8% in experiment [3]; 96.4% in experiment [4]; 84.6% in [5]; 59.5% in experiment [6]. Besides, the growth in experiment [7] was 89.8%; in [8], 95.3%; in [9], 82.5%; in experiment [10], 95.4%; in [11] it was 89.2%; in [12] it was -5.04% (active). For the same compound, the growth in [13] is 104%; in [14], 81.8%; in [15], 71.5%; in [16], 91.3%; in [17], 95.4%; in experiment [18] it was 85.9%. Moreover, the growth in [19] is 95%; in experiment [20], 77.2%.
In the case of `Cc1cc2nc3c4cc(C=O)ccc4n(CCN(C)C)c3nc2cc1C`, the growth is 17.4% in experiment [1]; -3.6% (active) in [2]; 21% in experiment [3]; 7.67% (active) in experiment [4]; 0.703% (active) in experiment [5]; 27% in experiment [6]. Also, the growth in experiment [7] was -9.47% (active); in experiment [8], 6.3% (active); in experiment [9], 27.5%; in experiment [10], -15.9% (active); in [11], 0.0752% (active); in [12], 5.5% (active). The growth in [13] is -3.12% (active); in [14], 24%; in experiment [15], 19.4%; in [16], 37.3%; in experiment [17], 17.1%; in [18], 21%. Moreover, the growth is 11.4% in experiment [19] and 15.8% in [20].
In the case of `COc1ccc(C(C)=O)c(OC)c1`, the growth in experiment [1] was 105%; in experiment [2], 95.1%; in experiment [3], 124%; in experiment [4], 103%; in experiment [5], 115%; in experiment [6] it was 75.5%. Moreover, the growth in experiment [7] is 89.9%; in experiment [8], 105%; in experiment [9] it was 103%; in [10], 113%; in experiment [11] it was 113%; in [12] it was 118%. Moreover, the growth in experiment [13] was 110%; in [14], 102%; in experiment [15] it was 117%; in experiment [16] it was 111%; in experiment [17] it was 110%; in [18] it was 103%. Besides, the figures for the growth in [19] and in [20] were 97.8% and 108%, respectively.
Turning to `N#Cc1cc(-c2nc3ccccc3s2)c(=O)n(NS(=O)(=O)c2ccccc2)c1N`, the growth is 102% in experiment [1]; 85.7% in experiment [2]; 108% in experiment [3]; 90.1% in experiment [4]; 106% in [5]; 104% in experiment [6]. Besides, the growth is 94.2% in experiment [7]; 117% in [8]; 106% in experiment [9]; 122% in [10]; 116% in experiment [11]; 104% in experiment [12]. For the same compound, the growth in experiment [13] is 112%; in experiment [14], 91%; in [15] it was 113%; in experiment [16], 97.4%; in experiment [17], 111%; in experiment [18], 100%. In addition, the growth is 111% in experiment [19] and 107% in [20].
For the compound `NS(=O)(=O)c1ccc(Cn2c(SCC(=O)N/N=C/c3ccccc3O)nc3ccccc3c2=O)cc1`, the growth in [1] was 63.2%; in experiment [2], 57%; in experiment [3], 46.8%; in experiment [4] it was 35.5%; in experiment [5], 49.1%; in experiment [6], 54%. Further, the growth in experiment [7] is -1.28% (active); in experiment [8], 69.4%; in experiment [9] it was 71.1%; in [10] it was 29.1%; in [11], 72.5%; in experiment [12] it was 36.6%. In addition, the growth in [13] is 59%; in experiment [14], 30.1%; in [15], 72.2%; in experiment [16] it was 38.2%; in [17] it was 65.9%; in [18], 54.3%. Also, the growth in experiment [19] was 70.6%; in [20], 42%.

Values taken from PubChem BioAssay (NCI).
